The values that follow come from PubChem BioAssay (NCI).

SMILES strings stand for the structures. This is part of a sample that, as a whole, favours compounds with a hit. Of some 83,000 tested, about 20% had one in any assay.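 Testing used 96-well plates and a 48-hour single-concentration exposure. Example: -40 means 40% of the starting cells died.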 A number with no mark means an inactive call. Activity calls are given as the source filed them. Rule for the calls: active = growth percent below 10; inactive = the rest.

Holding throughout (assay): NCI-60 one-dose screen, 48 h (100 = growth as untreated, 0 = no growth, -100 = all killed)
Common to all, as to conditions: 10 µM unless noted

Assay [1] has as its system DU-145 prostate.
In assay [2] the test system is K-562 leukemia.
Assay [3] relates to MALME-3M melanoma.
For assay [4], the system named is MDA-MB-231 breast.
Assay [5] has as its system RXF 393 renal.
Assay [6] deals with SF-268 CNS.
In assay [7] the test system is SF-295 CNS.
Assay [8] deals with SF-539 CNS.
For assay [9], the system named is UACC-257 melanoma.
The subject of assay [10] is M14 melanoma.
The subject of assay [11] is HCT-15 colon.
For assay [12], the system named is HT29 colon.
Assay [13] concerns SNB-19 CNS.
Assay [14] deals with U251 CNS.
The test system of assay [15] is PC-3 prostate.
For assay [16], the system named is SK-MEL-5 melanoma.
For assay [17], the system named is UACC-62 melanoma.
The test system of assay [18] is LOX IMVI melanoma.
The subject of assay [19] is SK-MEL-28 melanoma.
The subject of assay [20] is SNB-75 CNS.

As for `N[C@@H](CCCCNCC(=O)O)C(=O)O`, the growth was 103% in assay [1]; 100% in assay [2]; 97.6% in assay [3]; 89.1% in [4]; 108% in assay [5]; 102% in [6]. In addition, the growth in [7] is 100%; in assay [8] it was 92.7%; in [9], 101%; in assay [10], 104%; in [11] it was 98.8%; in assay [12], 116%. Also, the growth in [13] was 99.2%; in assay [14], 99.9%; in [15], 121%; in assay [16], 101%; in [17] it was 94.4%; in [18], 100%. For the same compound, the growth in assay [19] is 104%.

Turning to `CC(C)C(=O)Nc1n[nH]c2cc(-c3cccc(NS(=O)(=O)C4CC4)c3)ccc12`, the growth in assay [1] is 85.9%; in assay [2], 23.2%; in [3], 66.1%; in [4] it was 58.4%; in assay [5], 88.9%; in assay [6] it was 76.1%. Moreover, the growth was 56.3% in [7]; 77.8% in assay [8]; 66.8% in assay [9]; 55.7% in assay [10]; 84.3% in [11]; 76.2% in assay [12]. Also, the growth in assay [20] was 54.3%; in assay [13], 89.7%; in [14] it was 79.5%; in assay [15] it was 64%; in assay [17], 54.4%; in assay [19], 78.4%.

Turning to `COc1cccc(C(=O)NCCCNc2cc(-c3cn(-c4ccccc4)nc3-c3cccc(OC)c3)ccn2)c1`, the growth in assay [1] is 65.8%; in assay [2], 22.8%; in assay [3], 51.7%; in assay [4] it was 44%; in assay [5], 66.8%; in assay [6] it was 63.9%. In addition, the growth in [7] was 44%; in assay [8], 85.3%; in assay [9], 30%; in [10], 34.4%; in assay [11], 35.5%; in assay [12], 27.7%. The growth in assay [20] was 63.5%; in assay [13], 65%; in assay [14] it was 39.7%; in assay [15] it was 27.4%; in assay [17], 26.2%; in assay [18] it was 51.8%. Further, the growth in [19] was 65.7%.

For `C#CCOc1nc(C)cc(C)c1C#N`, the growth in assay [1] was 104%; in [2], 100%; in [3] it was 99%; in assay [4], 94.5%; in assay [5], 106%; in [6], 99.6%. For the same compound, the growth is 104% in assay [7]; 97.9% in assay [8]; 103% in assay [9]; 98.1% in assay [10]; 96% in assay [11]; 107% in [12]. Further, the growth in assay [13] is 96.2%; in assay [14], 98.1%; in assay [15], 140%; in assay [16], 98.9%; in assay [17], 93.5%; in [18], 97.4%. In addition, the growth in assay [19] is 111%.

`COc1ccc(/C=C/c2c(C(=O)/C=C/c3cccs3)c(C)nc3ccccc23)cc1`: the growth is 82.7% in assay [1]; 43.1% in [2]; 107% in [3]; 78.2% in [4]; 77.4% in assay [5]; 85.3% in assay [6]. Besides, the growth is 86.3% in assay [7]; 95.9% in [8]; 83.8% in assay [9]; 89.3% in [10]; 59.5% in [11]; 77.7% in [12]. For the same compound, the growth in assay [13] is 85.1%; in assay [14] it was 85.6%; in [15], 63%; in assay [16] it was 70.3%; in assay [17], 59.1%; in [18], 84.5%. Further, the growth in assay [19] was 92.4%.

As to `O=C(N/N=C/C=C/c1ccc([N+](=O)[O-])o1)c1cc2ccccc2cc1O`, the growth is -21.7% (active) in [1]; 4.52% (active) in [2]; -68% (active) in assay [3]; -15.9% (active) in assay [4]; -63.2% (active) in assay [5]; -20.3% (active) in [6]. Moreover, the growth was 14.4% in assay [7]; -83.6% (active) in assay [8]; -56.3% (active) in [9]; -100% (active) in assay [10]; -12.3% (active) in assay [11]; -11.7% (active) in assay [12]. Further, the growth is -34.4% (active) in assay [13]; -16% (active) in assay [14]; 4.52% (active) in assay [15]; -100% (active) in assay [16]; -64.3% (active) in [17]; -79.5% (active) in assay [18]. Besides, in assay [19], the growth was -66.5% (active).

Regarding `O=C(CSc1nccc(Nc2ccc(S(=O)(=O)Nc3nccs3)cc2)n1)c1ccc(F)cc1`, the growth in assay [1] was 105%; in assay [2] it was 113%; in [3], 103%; in [4], 113%; in assay [5], 112%; in [6], 105%. Further, the growth in assay [7] was 103%; in assay [8], 100%; in assay [9], 96.5%; in assay [10] it was 101%; in [11] it was 98.1%; in assay [12], 106%. Besides, the growth in assay [13] is 100%; in assay [14] it was 102%; in [15] it was 96.1%; in [16], 98.7%; in [17] it was 94.5%; in assay [18], 97.5%. In addition, the growth in assay [19] was 106%.

As for `CCCc1cc2c(=O)c(C(=O)OC)c[nH]c2cc1N(CC)CC`, the growth is 112% in assay [1]; 96.2% in [2]; 95.4% in [3]; 108% in [4]; 29.3% in [5]; 102% in assay [6]. For the same compound, the growth is 85.2% in assay [7]; 97.6% in assay [8]; 136% in [9]; 110% in assay [10]; 95.9% in [11]; 110% in assay [12]. For the same compound, the growth in [13] was 99.1%; in assay [14] it was 104%; in [15] it was 79.6%; in [16], 91.5%; in [17] it was 83%; in assay [18], 108%. Also, the growth in [19] was 112%.
